In PubChem BioAssay AID463195 (Sanford-Burnham Center for Chemical Genomics, 2010):
Screen size: about 330,000 compounds; about 4,600 (1.4%) were called active. The sample as a whole holds a higher share of actives than the screen did. Unmarked numbers belong to inactive results.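 Rule for the calls: active = inhibition of 40% or more at the single tested concentration; inactive = the rest.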

Assay: wild-type TIM10 yeast growth inhibition – luminescence, uHTS, counter-screen for tim10-1 yeast inhibitor project, primary screen (AID 463195);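 note: wild-type TIM10 isogenic control strain grown at permissive 25 °C; 0% = DMSO yeast wells and 100% = minimal medium wells without yeast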
Conditions: S. cerevisiae TIM10 strain growth, BacTiter-Glo luminescence, 24 h; at 10 µM; active compounds read high

SMILES	inhibition
O=S(=O)(ON(c1ccccc1)S(=O)(=O)c1ccccc1)c1ccccc1	45.9% (active)
O=Cc1c(N2CCN(c3cccc(Cl)c3)CC2)nc2ccccn2c1=O	40.1% (active)
O=C(COc1ccccc1)Nc1nonc1NC(=O)COc1ccccc1	7.03%
C#CCOCCOCCOCCNc1nc(N2CCN(C(=O)[C@H](CCC(=O)O)n3cc(C(N)CO)nn3)CC2)nc(N2CCN(C(=O)[C@H](CCCCN)n3cc(C(N)CC(C)C)nn3)CC2)n1 (stereo partly specified)	-1.57%
N#Cc1ccccc1NC(=O)COc1c(Br)cc(Br)c2cccnc12	13.8%
O=C(CCN1C(=O)[C@@H]2Cc3ccccc3CN2C1=O)NCc1ccccc1	4.78%
Cc1cc(C)c(S(=O)(=O)c2ccccc2)c(OC(=O)c2c(F)cccc2Cl)n1	59.8% (active)
Oc1ccc(-c2cccc(-c3ccc(O)cc3)c2)cc1	-32.3%
CCOC(=O)N/N=C/c1cn(Cc2ccccc2Cl)c2ccccc12	22%
N/C(=N\OC(=O)CCCC(=O)O)c1ncc(C(F)(F)F)cc1Cl	-12.6%
COc1ccc(-c2oc3ncnc(NCCCO)c3c2-c2ccc(OC)cc2)cc1	17.8%
CCOC(=O)C1CN(S(=O)(=O)c2ccc(OC)cc2)c2cc(Cl)ccc2O1 (stereo unspecified)	15.1%
O=C(Nc1ccc2c(c1)OCCO2)C1CCCN(c2ncccn2)C1 (stereo unspecified)	-4.49%
O=C1N[C@H](Cc2c[nH]c3ccccc23)COC(=O)[C@H](Cc2ccc(F)cc2)C/C=C\C[C@H]1CC(=O)N(CCO)Cc1ccccc1	-8.49%
COc1ccc(NC(=O)C2COc3ccccc3O2)cc1 (stereo unspecified)	-1.21%
Cc1ccc(NNC(=O)c2c(F)cccc2Cl)cc1Cl	11.3%
CN(c1cccc(NC(=O)c2ccc(CN3CCc4ccccc4C3)cc2)c1)S(C)(=O)=O	-4.01%
O=[N+]([O-])c1ccc(N2CCN(c3ccc(F)cc3)CC2)cn1	9.61%
Cc1ccc(C(=O)COc2cccc(NC(=O)c3ccco3)c2)cc1	54% (active)
COCCNC(=O)COc1ccc(N(C)S(=O)(=O)c2ccc3ccccc3c2)cc1	20.2%
Fc1ccccc1/C=C1\CCCC2=C1Nc1ncnn1C2c1ccccc1F (stereo unspecified)	48.1% (active)
O=C(O)CCCC(=O)Nc1ccccc1-n1ccnc1	95.9% (active)
O=C(Nc1ccccc1)c1ccc(NC(=O)c2cccs2)cc1	-10.3%
CNC(=S)NNC(=O)c1oc2nc(-c3ccccc3)cc(-c3ccco3)c2c1N	2.74%

SMILES	inhibition
COCCCNC(=O)C1CC(=O)N(CCc2ccc(F)cc2)C1 (stereo unspecified)	-8.81%
COc1ccc(CNC(=O)C2CCN(C(=O)c3ccco3)CC2)cc1	6.55%
Cc1csc(CN(C)C(=O)CC2C(=O)NCCN2CC(C)(C)C)n1 (stereo unspecified)	-12.9%
Cc1cc(C)c(S(=O)(=O)N2CCC(C(=O)OCc3c(C)noc3C)CC2)c(C)c1	8.76%
CCc1ccc(C(CNc2nc(C(F)(F)F)nc3ccccc23)N(C)C)cc1 (stereo unspecified)	9.55%
O=C1NC(Nc2nc3ccccc3s2)(C(F)(F)F)C(=O)N1C1CCCCC1 (stereo unspecified)	52.6% (active)
COc1cc(/C=N/NC(=O)CCc2n[nH]c(=O)[nH]c2=O)ccc1O	5.01%
O=C(/C=C/c1ccc(N2CCOCC2)cc1)c1ccccc1	39.5%
CCN(CC)C(=O)COc1coc(CN2CCN(Cc3ccccc3)CC2)cc1=O	16.8%
O=C(/C=C/c1ccc(Cl)c([N+](=O)[O-])c1)c1cccnc1	73.9% (active)
Cn1c(-c2sc3cc(C(F)(F)F)cnc3c2-c2ccccc2)n[nH]c1=S	-3.83%
COc1ccc(C(=O)C[n+]2ccc(N)c(C)c2C)cc1	-13.7%
O=C(NCCc1ccc(F)cc1)c1ccc(S(=O)(=O)N2CCCCC2)cc1	41.7% (active)
CC(OC(=O)c1ccc2ccccc2n1)C(=O)c1ccccc1 (stereo unspecified)	3.19%
COC(=O)[C@@H]1CC[C@H](C)[C@@H](c2ccc(C)cc2)N1C(=O)c1ccc(/C=N/O[C@H](C)c2cn([C@@H]3COC[C@H]3O)nn2)cc1	-0.068%
CC(C(=O)Nc1ccc(F)c(F)c1F)N1CCCCCC1 (stereo unspecified)	-12.6%
O=C(CCNC(=O)c1ccc(Br)cc1)Nc1cccc(S(=O)(=O)N2CCCCC2)c1	-7.56%
Cn1c(=O)c2c(SCC(=O)NCC3CCCO3)nc(CC(C)(C)C)nc2n(C)c1=O (stereo unspecified)	20.8%
CC1=C/C(=N\OS(=O)(=O)c2ccccc2)C=CC1=O	69.4% (active)
COc1ccc(NC(=O)COc2ccc(C(=O)c3ccc(F)cc3)cc2)cc1S(N)(=O)=O	7.33%
O=C1OCCN1C(=O)[C@H]1[C@H](c2ccc(F)cc2)C(c2ccccc2)=NN1c1ccc(Br)cc1	16.8%
COC(=O)c1sccc1NC(=O)CSc1ccccc1NS(=O)(=O)c1cc(Cl)ccc1Cl	10%
O=C(Nc1cccc(Cl)c1Cl)c1ccccc1NC(=O)C1CC=CCC1C(=O)O (stereo unspecified)	-0.652%
COc1ccc(C(=O)O/N=C(\N)Cc2ccc(Cl)cc2Cl)cc1OC	85.8% (active)

SMILES	inhibition
CCCCNC(=O)C1CCC(=O)N1CCc1ccccc1 (stereo unspecified)	-1.71%
Cc1cccc(NC(=O)Nc2cccc(Oc3c(F)c(F)c(F)c(F)c3F)c2)c1	8.17%
CN(Cc1nc(-c2cnccn2)no1)Cc1n[nH]c2c1CCCCC2	4.12%
CCn1c(CSCc2c(Cl)cccc2Cl)n[nH]c1=S	53.7% (active)
COc1ccc([N+](=O)[O-])cc1-c1nc2ccccc2nc1-c1ccccc1	12.2%
Cc1nn(Cc2ccc(Cl)c(Cl)c2)c(C)c1NC(=O)c1cc(C2CC2)on1	43% (active)
COc1ccc(N2CCC(CNC(=S)Nc3c(C)cccc3C)C2)cc1 (stereo unspecified)	16.7%
NC(=S)N/N=C/c1coc2cc(Cl)ccc2c1=O	42.4% (active)
O=C(OCC(=O)c1c[nH]c2ccccc12)c1cccc(O)c1	5.38%
CC(=O)N1c2ccccc2N(Cc2ccc([N+](=O)[O-])cc2)C(=O)C1(C)C	27.8%
COc1ccc(-c2nnc(SCC(=O)NC3CCCCC3)o2)cc1OC	3.73%
COc1cc(NC(=O)COC(=O)c2ccc([N+](=O)[O-])s2)cc(OC)c1OC	32.6%
Cc1nc(-c2ccc(Cl)cc2)sc1C1(C)CC(c2ccc(Br)cc2)=NO1 (stereo unspecified)	7.58%
COc1cc2ccccc2cc1C(=O)N1CCOCC1	5.86%
O=C(CN1CCN(C(=O)c2cccc(F)c2)CC1)Nc1ccccc1F	-0.2%
Cc1cccc(C(=O)NCC(=O)OCC(=O)N(C)CC(=O)Nc2ccccc2Cl)c1	-5.14%
CN1CCC2(CC1)NC(=O)NC2=O	-10.9%
CC(C)(C)C(=O)c1cnc(Nc2ccccc2)s1	45.4% (active)
Cc1csc(NC(=S)Nc2cccc(Cl)c2)n1	45.7% (active)
O=C(CSc1nncs1)NC1CCCc2ccccc21 (stereo unspecified)	-4.46%
c1ccc(-c2ccnc3nc(-n4cccc4)nn23)cc1	14.7%
COC(C[C@@H]1O[C@@H]1C(=O)[C@@H](C)OCc1ccccc1)OC	3.69%
CCN(CCCCOC(=O)c1ccc(OC)c(OC)c1)C(C)Cc1ccc(OC)cc1 (stereo unspecified)	-1.12%
O=C(CSc1nc(O)c(Cc2ccccc2)c(=O)[nH]1)Nc1nc2c(s1)CCCC2	-0.307%

SMILES	inhibition
Cc1ccc(Nc2cc(=O)n(C3CCCCC3)c(=O)[nH]2)cc1C	4.8%
CCOC(=O)c1[nH]c2c(c1-c1ccccc1)C(=O)CC(c1ccc(Cl)cc1)C2 (stereo unspecified)	3.98%
Cn1c2c(c(=O)n(C)c1=O)C(c1cccc([N+](=O)[O-])c1)Nc1ccccc1O2 (stereo unspecified)	-3.02%
O=C1OCCN1C(=O)[C@H]1[C@H](c2ccccc2)C(c2ccc(F)cc2)=NN1c1ccccc1	13.6%
COc1ccc(-c2cn3ccc(C)cc3n2)cc1	30.2%
COCCCNC(=O)/C(C#N)=C/c1c(N2CCCCCC2)nc2ccccn2c1=O	-2.43%
Cc1c(C)c(C)c(S(=O)(=O)NCCc2ccccn2)c(C)c1C	7.03%
O=C(N/N=C/c1ccc(O)c(O)c1)C1c2ccccc2Oc2ccccc21	-9.32%
C=CCNC(=S)NNC(=O)COc1c(Cl)cc(Cl)cc1Cl	57.7% (active)
COc1ccc(Nc2cc(C)nc(-n3nc(C)cc3C)n2)cc1	42.6% (active)
COc1ccc(Cn2c(=O)cc(C)[nH]c2=S)cc1	8.93%
CN(CC(=O)NCCc1ccccc1)S(=O)(=O)c1cnc[nH]1	-7.58%
CC(=O)Nc1ccc(/C=C/C(=O)c2ccccc2)cc1	26.1%
O=C(CN1CCCCC1)N1c2ccccc2Sc2ccc(C(F)(F)F)cc21	13.9%
CCOCCCNC(=O)c1cn(CC(C)C)c(=O)c2c1c1ccccc1n2C	3.76%
Cc1cccc([C@@H]2[C@@H]3C(=O)N(Cc4ccccc4)C(=O)[C@@H]3[C@]3(C)C(=O)N(c4ccc(Br)cc4)C(=O)N23)c1	4.22%
Cc1cc(C)cc(NS(=O)(=O)Cc2ccccc2)c1	-1.77%
Nc1cccc(S(=O)(=O)Nc2ccc(SC(F)F)cc2)c1	15.6%
Cc1ccc(N2C(=O)CC(Sc3ncn[nH]3)C2=O)cc1 (stereo unspecified)	26.4%
O=C(Nc1nc(-c2ccco2)c(-c2ccco2)s1)c1ccco1	40.3% (active)
CCOC(=O)C(=CNc1cccc(C)n1)C(=O)OCC	-4.77%
Cc1noc(C)c1NC(=O)Nc1cccc2c1O[C@H](CN(C)S(=O)(=O)c1c(C)noc1C)[C@@H](C)CN([C@H](C)CO)C2=O	9.51%
COc1cc(CC(=O)N2CCC(n3nccc3NC(=O)C3CC3)CC2)cc(OC)c1OC	-1.91%
COc1ccccc1-c1n[nH]c2c1[C@H](C)CC[C@H]2C(C)C	56% (active)
